We go through 52 compounds from PMC4336329 (PLoS ONE, 2015).

About 14,000 (4.5%) of roughly 310,000 compounds showed an effect of 50% or more. The effect is printed as a negative number. The list comes from a sample in which strong results are over-represented; it also holds similar structures and randomly drawn compounds.
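Also: peak tail current of the secondary pulse compared with the same well before compound.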

The target of this test is human ether-à-go-go-related gene (hERG) potassium channel (human, UniProt Q12809). Kind of test: primary screen, population patch clamp on CHO cells stably expressing hERG; higher = less effect of the substance.
Sequence of human ether-à-go-go-related gene (hERG) potassium channel (Q12809 whole entry, looked up): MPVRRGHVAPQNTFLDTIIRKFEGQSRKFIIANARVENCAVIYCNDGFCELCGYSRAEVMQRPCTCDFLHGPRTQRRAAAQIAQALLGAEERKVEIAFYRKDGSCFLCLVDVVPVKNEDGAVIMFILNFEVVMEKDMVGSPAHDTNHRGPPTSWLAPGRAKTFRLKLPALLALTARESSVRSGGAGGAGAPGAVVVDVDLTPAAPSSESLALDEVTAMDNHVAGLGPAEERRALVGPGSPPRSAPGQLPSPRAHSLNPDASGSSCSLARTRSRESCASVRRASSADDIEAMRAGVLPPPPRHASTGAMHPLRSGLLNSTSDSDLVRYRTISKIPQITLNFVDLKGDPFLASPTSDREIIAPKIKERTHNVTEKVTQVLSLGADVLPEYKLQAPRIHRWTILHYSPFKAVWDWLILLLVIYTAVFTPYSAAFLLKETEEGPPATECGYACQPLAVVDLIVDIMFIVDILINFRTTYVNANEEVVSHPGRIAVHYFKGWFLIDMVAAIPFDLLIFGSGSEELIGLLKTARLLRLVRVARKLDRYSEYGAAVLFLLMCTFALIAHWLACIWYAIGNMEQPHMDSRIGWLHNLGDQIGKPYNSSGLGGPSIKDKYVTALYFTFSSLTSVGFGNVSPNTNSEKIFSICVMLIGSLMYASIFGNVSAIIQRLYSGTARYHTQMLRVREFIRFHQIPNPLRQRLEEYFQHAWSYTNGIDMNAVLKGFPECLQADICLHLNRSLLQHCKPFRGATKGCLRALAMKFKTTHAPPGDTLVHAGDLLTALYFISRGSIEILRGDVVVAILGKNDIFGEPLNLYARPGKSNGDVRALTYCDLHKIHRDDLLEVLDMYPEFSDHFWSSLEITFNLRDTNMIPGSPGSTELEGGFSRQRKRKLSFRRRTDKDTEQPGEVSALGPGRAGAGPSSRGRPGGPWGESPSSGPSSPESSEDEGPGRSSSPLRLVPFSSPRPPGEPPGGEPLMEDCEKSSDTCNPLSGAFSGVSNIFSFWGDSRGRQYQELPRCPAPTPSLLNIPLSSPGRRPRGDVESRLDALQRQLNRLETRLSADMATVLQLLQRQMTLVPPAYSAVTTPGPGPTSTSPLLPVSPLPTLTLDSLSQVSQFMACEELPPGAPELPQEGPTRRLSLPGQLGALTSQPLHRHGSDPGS
With `O=C(N1CCCCCC1)n1c(Cc2ccccc2)nc2ccccc21`, the “hERG current change (%, negative = inhibition) at 10uM” value amounted to -30.5%. As for `Cn1c(SCC(=O)Nc2ccccc2)nnc1C(F)(F)F`, the figure is 32.6%; as for `CCN(CC)c1nc2ccccc2c(N)c1-c1ccccc1.O=C(O)C(=O)O`, -77%. As for `CC1CN(Cc2cc(=O)oc3cc(O)ccc23)CC(C)O1` (stereo not shown), the figure is -23.3%; as for `Cc1oc(-c2ccccc2F)nc1CN1CCC(C(=O)NC2CCCc3ccccc32)CC1` (stereo not shown), -63.9%.

Turning to `CSc1ncccc1C(=O)NCCc1ccccc1`, the “hERG current change (%, negative = inhibition) at 10uM” value is 7.94%. Next, `Cc1ccc(CN2CCNC(=O)C2CC(=O)NCC(F)(F)F)o1` (stereo not shown): 14.1%; `c1ccc(-n2ncc3c(NCc4ccccn4)ncnc32)cc1`: 0.854%. As to `CCOC(=O)c1ccc2c(c1)n(CCCS(=O)(=O)[O-])c(/C=C/c1ccc(Cl)cc1)[n+]2CC`, the “hERG current change (%, negative = inhibition) at 10uM” value is recorded as -23.1%. For `O=C(NC1CCCCC1)c1ccccc1NC(=O)C1CC(=O)N(c2ccccc2)C1` (stereo not shown), the “hERG current change (%, negative = inhibition) at 10uM” value was -76.8%.

As for `CNC(=O)CSCCn1c(SCC(=O)NC)nc2ccccc2c1=O`, the “hERG current change (%, negative = inhibition) at 10uM” value is 13.1%.

Take `Cc1ccc(S(=O)(=O)N2CCCCC2)cc1NC(=O)CSc1ncnc2ccccc12`: the “hERG current change (%, negative = inhibition) at 10uM” value turned out to be -36.2%. On to `Cc1ccsc1C(=O)N1CCN(c2ncc(C(F)(F)F)cc2Cl)CC1`, for which the “hERG current change (%, negative = inhibition) at 10uM” value is on record as -21%.

With `COc1ccc(N2C(=O)C3C(c4ccc(OC)cc4O)NC(Cc4ccccc4)(C(=O)O)C3C2=O)cc1` (stereo not shown), the “hERG current change (%, negative = inhibition) at 10uM” value came out at 19.5%.

In the case of `Nc1nc(COC(=O)c2ccc3c(c2)OCCO3)nc(Nc2ccccc2)n1`, the “hERG current change (%, negative = inhibition) at 10uM” value came to 10.2%. As for `Cc1ccc(S(=O)(=O)N/N=C\c2ccc3c(c2)OCO3)cc1C`, the figure is -11.8%; as for `Cc1ccc(C(=O)COc2cc(O)c3c(=O)cc(-c4ccccc4)oc3c2)cc1`, 24.6%. As for `COc1ccc(C(C)(C)C)cc1NC(=O)c1cccc(S(=O)(=O)N2CCN(C(C)=O)CC2)c1`, the figure is 11.5%; as for `O=C1C=C(Nc2ccc(O)cc2)C(=O)c2ccccc21`, 4.35%; as for `O=C(NCCN1CCN(c2ccccc2)CC1)c1cccn2c(=O)c3cc(Cl)ccc3nc12`, -45.4%. Take `O=C(CSc1nc2[nH]ncc2c(=O)n1-c1ccccc1)c1ccc2c(c1)OCCO2`: the “hERG current change (%, negative = inhibition) at 10uM” value is given as -6.39%. Next, `CCOc1ccccc1N1CC(C(=O)N2CCOCC2)CC1=O` (stereo not shown): 13.9%; `COc1ccccc1/C=C/C(=O)NCC(=O)N/N=C/c1ccccc1[N+](=O)[O-]`: -36.9%; `N#Cc1cccc(C(=O)N(CCc2ccccc2)Cc2cccs2)c1`: -53.3%. Consider `CSCC(=O)N1CCC(n2nccc2NC(=O)CCc2ccccc2)CC1`, for which the “hERG current change (%, negative = inhibition) at 10uM” value is recorded as 12.1%. In the case of `O=C(COC(=O)/C=C/c1ccc(Cl)cc1Cl)Nc1ccc2c(c1)OCCO2`, the “hERG current change (%, negative = inhibition) at 10uM” value is listed as 18.5%. Next, `NC1=NC(=O)/C(=C\c2cccs2)S1`: 8.6%. As for `COCCN(CC1CCCN(C2Cc3ccccc3C2)C1)C(=O)c1cccs1` (stereo not shown), the figure is -68.5%; as for `Cc1ccc(C2=NN(S(C)(=O)=O)C(c3cccs3)C2)cc1` (stereo not shown), -4.62%. On to `CCOc1ccc2[nH]c(=O)c(CN(CCOC)C(=O)N3CCOCC3)cc2c1`, for which the “hERG current change (%, negative = inhibition) at 10uM” value was 13.5%. Consider `Cc1cccc(CC2SC(N3CCN(c4ccccc4)CC3)=NC2=O)c1` (stereo not shown), for which the “hERG current change (%, negative = inhibition) at 10uM” value is -53.5%. As for `COc1cc(NC(=O)C/C(C)=N/NC(=O)c2cccc(O)c2)c(OC)cc1Cl`, the figure is -8.16%; as for `COCCNC(=O)c1cn(C)c2ccc(S(=O)(=O)N3CCCCC3)cc2c1=O`, 11.1%; as for `CCOC(=O)c1c(CN2CCCCC2)oc2ccc(OC)cc12.Cl`, -58.4%. Next, `CN(C)C1=NCCN1CCc1cccc(F)c1`: -8.41%. Next, `COC(=O)c1sccc1NC(=O)Nc1ccccc1OC`: -41.4%; `CC(C)CN(C(=O)COC(=O)c1ccc2c(c1)NC(=O)CS2)C1CCS(=O)(=O)C1` (stereo not shown): 13.1%. For `COc1ccc(C(=O)C2CCCN(Cc3cnc(C)s3)C2)cc1OC` (stereo not shown), the “hERG current change (%, negative = inhibition) at 10uM” value is given as -5.12%. Next, `CC(C)Oc1ccc(C(CC(=O)NCCCN(C)C)c2ccc(F)cc2)cc1` (stereo not shown): -57.1%; `N#CCSc1nnc(COc2ccccc2)n1-c1ccccc1`: -10.7%; `CN1CCCN(C(=O)c2ccc(Cl)s2)CC1`: -93.3%.

Take `Cc1ccc(S(=O)(=O)N2CCCCC2CCNC(=O)C(=O)NCC2CCCO2)cc1` (stereo not shown): the “hERG current change (%, negative = inhibition) at 10uM” value was -23.6%. Next, `Cl.O=C(CN1CCCCCC1)N1c2ccccc2Sc2ccc(C(F)(F)F)cc21`: -1.87%. Next, `O=C(c1cc2nc(-c3ccccc3)cc(C(F)(F)F)n2n1)N1CCN2CCCC2C1` (stereo not shown): -30.3%; `O=C(COc1ccc(Cl)cc1Cl)N1CCCN(C(=O)COc2ccc(Cl)cc2Cl)CC1`: -47.2%. Turning to `O=C(Nc1cc(S(=O)(=O)N2CCCCC2)ccc1Cl)C1=NN(c2ccccc2)C(=O)CC1`, the “hERG current change (%, negative = inhibition) at 10uM” value was 12.6%.

`N#Cc1ccc(OCC(=O)Nc2cc(S(=O)(=O)N3CCCCC3)ccc2N2CCCCC2)cc1`: the “hERG current change (%, negative = inhibition) at 10uM” value is reported as -13.3%. For `Cc1ccc(C)c(NC(=O)c2cc3c([nH]c4ccccc43)c(C)n2)c1`, the “hERG current change (%, negative = inhibition) at 10uM” value is given as 5.7%. Next, `COc1ccccc1NC(=O)Cn1c(CN2CCCCC2)nc2ccccc2c1=O`: -43.7%. Next, `CCn1c(SCC(=O)Nc2ccc(C)cc2)nc2nc3c(cc2c1=O)COC(C)(C)C3`: -81.8%. As for `Cc1ccc(Nc2nc(NCCCN3CCOCC3)nc(N)c2[N+](=O)[O-])cc1`, the figure is -66.1%.

Regarding `CC(C)c1onc(C(=O)N2CCN(c3ccc(F)cc3)CC2)c1[N+](=O)[O-]`, the “hERG current change (%, negative = inhibition) at 10uM” value came out at -19.9%.
